Results filed as inconclusive are left out. Calls of active or inactive are those of the source. Unless noted, the call rests on the fitted dose curve; in most records, active means well fitted curve in the direction sought with a large enough effect; inconclusive means small, poorly fitted or top-dose-only effect, or another doubt; inactive means no such curve, though single readings can be large; an effect the other way counts as inactive or inconclusive.
Assays:
[1] = AP1 Signaling Pathway (AID 357; active means well fitted curve in either direction with a large enough effect, not every such curve was filed as active;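 further: ME-180 reporter cells stimulated with EGF at its EC50 level; on the % scale 0 is the no-effect control and ±100 the full control effect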)
In short: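 Beta-lactamase reporter under AP-1 response element, ME-180 background. Stimulus: EC50 EGF. Compound exposure 5 h, 37 °C. Detection: CCF4, 2.5 h RT, 460/530 nm. Values: AC50 from titration.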

[2] = target: Cytochrome P450 1A2 (Homo sapiens) (UniProt P05177); assay: p450-cyp1a2 (AID 410; calls by dose curve; further: potency means the concentration at half of the fitted maximal effect;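 on activity change, negative = inhibition: -100% = full effect of reference inhibitor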)
In short: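 Inhibition was calculated relative to 57 uM furafylline (full inhibition). The reaction used human CYP1A2 at 20nM with Luciferin-ME at its Km, 100uM, driven by an NADPH-regenerating system for 60 min at room temperature.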

[3] = NFAT Signaling Pathway (AID 444; active means well fitted curve in either direction with a large enough effect, not every such curve was filed as active;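 further: carbachol stimulus at about its EC50 of 1 µM final; on the % scale 0 is the no-effect control and ±100 the full control effect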); conditions: Jurkat NFAT-bla M1, carbachol, beta-lactamase ratio, 5 h; at 17.2 µM (top of the series) unless noted
In short: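 Jurkat cells with NFAT-driven β-lactamase reporter and co-expressed M1 receptor, stimulated with carbachol (final 1 uM, ~EC50), compound titration, 5 h at 37 °C. CCF4 loaded 1 h at RT; 460/530 nm ratio gave %activity and AC50.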

[4] = Stat Signaling Pathway (AID 446; active means well fitted curve in either direction with a large enough effect, not every such curve was filed as active;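 further: ME-180 cervical cancer cells given 40 pM IL-6 alongside compound; SIE-controlled beta-lactamase reporter measured as 460/530 nm FRET emission ratio; on the % scale 0 is the no-effect control and ±100 the full control effect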)
In short: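 ME-180 cells carrying a SIE-driven beta-lactamase reporter are stimulated with 40 pM IL-6 for 5 h at 37C in the presence of compound. The 460/530 nm FRET substrate ratio is read after 2.5 h at RT. Data are normalised to 300 pM IL-6 and to 125 nM JAK inhibitor controls.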

[5] = target: Glucocorticoid receptor (Homo sapiens) (UniProt P04150); assay: GR-GFP Redistribution (AID 450;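 active means compounds whose dose series gives a full or clear partial fitted curve of increased nuclear translocation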; further: potency means the concentration at half of the fitted maximal effect); conditions: U2OS GR-GFP nuclear translocation, laser cytometry, 2 h
[6] = target: Glucocorticoid receptor (Homo sapiens) (UniProt P04150); assay: GR-EFC Redistribution (AID 451; calls by dose curve; further: potency means the concentration at half of the fitted maximal effect); conditions: CHO-K1 GR-EFC translocation, beta-gal luminescence, 2 h
In short: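 CHO-K1 cells expressing nuclear EA and GR-ED fragments of b-gal; compounds titrated up to 46 uM final, 2 h at 37 C. GR nuclear translocation read as complemented b-gal luminescence after 1 h RT detection.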

[7] = target: Mitogen-activated protein kinase 10 (Mus musculus) (UniProt Q61831); assay: JNK3 AlphaScreen Assay (AID 530; active means well fitted curve in either direction with a large enough effect, not every such curve was filed as active;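 further: kinase came from lysate of stimulated human HepG2 cells; signal reports phosphorylation of biotinylated GST-cJun 1-79 at Ser73 with 10 µM ATP; on the % scale 0 is the no-effect control and ±100 the full control effect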)
In short: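 qHTS format: compounds tested as titrations against IL-1beta/TNF-alpha-activated HepG2 lysate JNK3 with biotin-GST-cJun substrate and 10 uM ATP at room temperature. Loss of anti-phospho-cJun AlphaScreen signal indicates inhibition.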

[8] = target: 3',5'-cyclic-AMP phosphodiesterase 4B (Homo sapiens) (UniProt Q07343); assay: qHTS Assay for Inhibitors of PDE-IV (AID 607; active means well fitted activation curve with a large enough effect in the main read-out, with a control signal flat, not every such curve was filed as active; further: % of control where 0% means no effect)
In short: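 HEK293 ACTOne cells with CNG channel (1000/well), endogenous PDE4; membrane potential dye, compounds up to 22.9 uM final. Fluorescence Ex 535/Em 590; RO 20-1724 (100 uM final) as reference.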

[9] = qHTS Assay for Lipid Storage Modulators (AID 1519; calls by dose curve); conditions: Drosophila S3 cells, BODIPY lipid droplet/cell ratio, laser cytometry, cells loaded with oleic acid
In short: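 Cells seeded at 5,000 per well were treated with compounds over a concentration series and loaded with oleic acid (400 uM, as added). Lipid droplet fluorescence (488 nm excitation, 500-530 nm channel) was read by laser-scanning cytometry and normalized to 20 uM Triacsin C.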

[10] = target: Ubiquitin carboxyl-terminal hydrolase 1 (Homo sapiens) (UniProt O94782); assay: Inhibitors of USP1/UAF1: Pilot qHTS (AID 504865);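 further: rhodamine fluorescence freed from ubiquitin-rhodamine substrate followed over time; top concentration of the series differs between compounds; on the % scale 0 is the no-effect control and ±100 the full control effect; nearly all actives have a fitted effect of over 35% in size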
In short: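 USP1/UAF1 complex (1nM) preincubated with compound 15 min at room temperature, then Ub-Rho substrate (150nM final) added. Fluorescence read kinetically at 480/540 nm, 6 reads every 60 seconds. Buffer: 50mM HEPES pH 7.8, 0.5mM EDTA, 0.1 mg/ml BSA, 1mM TCEP, 0.01% Tween-20.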

[11] = target: ATP-dependent 6-phosphofructokinase (Trypanosoma brucei brucei) (UniProt O15648); assay: qHTS Assay to Find Inhibitors of T. brucei phosphofructokinase: hit validation (AID 492961); further: on the % scale 0 is the no-effect control and ±100 the full control effect
In short: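 Luminescence from ADP-Glo reports ADP generated as T. brucei PFK (1.25 nM) phosphorylates 0.5 mM fructose-6-phosphate using 0.1 mM ATP. Reactions ran 45 min at room temperature, pH 8.0.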

[12] = target: Luciferin 4-monooxygenase (Photinus pyralis) (UniProt P08659); assay: Biochemical firefly luciferase enzyme assay for NPC (AID 624030);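 further: purified P. pyralis luciferase at 10 nM with luciferin and ATP substrate; 0% = DMSO and -100% = full luciferase inhibition by PTC124 control; nearly all actives have a fitted effect of over 70% in size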
In short: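 Purified P. pyralis luciferase at 10 nM in 50 mM Tris Acetate (final), luminescence read within 5 minutes of enzyme addition to compounds. Activity normalised to PTC124 versus DMSO; concentration-response curves classed by r2, magnitude and activity.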

[13] = S16 Schwann cell PMP22 intronic element firefly luciferase assay (AID 624032);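 further: plate controls were DMSO for no effect and PTC124 positive control mean for full effect; nearly all actives have a fitted effect of over 30% in size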
In short: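 Rat S16 Schwann cells stably carrying firefly luciferase driven by a PMP22 intronic element, in 10% FBS, treated 24 h at 37 C. ONE-Glo luminescence normalized to PTC124 control and DMSO (0%); curves classed by r2, magnitude and activity.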

[14] = qHTS profiling for inhibitors of Plasmodium falciparum proliferation (AID 504749);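 further: 0% = DMSO vehicle and full inhibition = artemisinin control; nearly all actives have a fitted effect of over 60% in size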; conditions: P. falciparum in erythrocytes, SYBR Green DNA, 72 h, at 12.8 µM (top of the series)
In short: (§1)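 Readout was DNA-dye fluorescence from lysed cultures, ex 485/em 535 nm. Parasitized red cells had grown 72 h with compound; data scaled between 0.29 uM artemisinin and DMSO wells and corrected using vehicle-only plates.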

CP191 = assay: as above; conditions: P. falciparum in erythrocytes, SYBR Green DNA, 72 h; series mostly up to 12.8 µM
In short: as §1

CP217 = assay: as above; conditions: P. falciparum in erythrocytes, SYBR Green DNA, 72 h; series mostly up to 12.8 µM
In short: as §1

CP250 = assay: as above; conditions: P. falciparum in erythrocytes, SYBR Green DNA, 72 h; series mostly up to 12.8 µM
In short: as §1

CP256 = assay: as above; conditions: P. falciparum in erythrocytes, SYBR Green DNA, 72 h; series mostly up to 12.8 µM
In short: as §1

FAB9 = assay: as above; conditions: P. falciparum in erythrocytes, SYBR Green DNA, 72 h; series mostly up to 12.8 µM
In short: as §1

JCK = assay: as above; conditions: P. falciparum in erythrocytes, SYBR Green DNA, 72 h; series mostly up to 12.8 µM
In short: as §1

[15] = measured here: cell count channel max response
[16] = measured here: lipid channel max response

Chain of 3',5'-cyclic-AMP phosphodiesterase 4B (Homo sapiens) (Q07343 whole entry, looked up): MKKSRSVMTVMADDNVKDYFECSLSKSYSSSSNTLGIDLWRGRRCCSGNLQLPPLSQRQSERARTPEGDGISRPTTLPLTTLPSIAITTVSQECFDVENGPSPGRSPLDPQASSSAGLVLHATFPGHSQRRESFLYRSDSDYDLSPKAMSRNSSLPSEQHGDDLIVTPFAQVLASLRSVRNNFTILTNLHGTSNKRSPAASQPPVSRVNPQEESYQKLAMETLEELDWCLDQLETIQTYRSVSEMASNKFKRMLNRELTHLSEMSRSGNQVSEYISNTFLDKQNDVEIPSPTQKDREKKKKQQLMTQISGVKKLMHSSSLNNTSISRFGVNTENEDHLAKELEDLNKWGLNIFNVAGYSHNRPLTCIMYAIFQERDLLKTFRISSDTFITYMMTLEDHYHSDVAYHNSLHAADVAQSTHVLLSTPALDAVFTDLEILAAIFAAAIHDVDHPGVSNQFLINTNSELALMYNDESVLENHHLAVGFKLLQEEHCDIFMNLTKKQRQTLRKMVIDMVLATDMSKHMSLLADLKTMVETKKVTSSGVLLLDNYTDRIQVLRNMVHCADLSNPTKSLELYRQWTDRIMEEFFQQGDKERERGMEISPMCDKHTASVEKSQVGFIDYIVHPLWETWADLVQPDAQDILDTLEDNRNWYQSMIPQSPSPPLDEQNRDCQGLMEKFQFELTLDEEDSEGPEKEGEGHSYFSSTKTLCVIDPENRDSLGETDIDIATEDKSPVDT
Chain of Cytochrome P450 1A2 (Homo sapiens) (P05177 whole entry, looked up): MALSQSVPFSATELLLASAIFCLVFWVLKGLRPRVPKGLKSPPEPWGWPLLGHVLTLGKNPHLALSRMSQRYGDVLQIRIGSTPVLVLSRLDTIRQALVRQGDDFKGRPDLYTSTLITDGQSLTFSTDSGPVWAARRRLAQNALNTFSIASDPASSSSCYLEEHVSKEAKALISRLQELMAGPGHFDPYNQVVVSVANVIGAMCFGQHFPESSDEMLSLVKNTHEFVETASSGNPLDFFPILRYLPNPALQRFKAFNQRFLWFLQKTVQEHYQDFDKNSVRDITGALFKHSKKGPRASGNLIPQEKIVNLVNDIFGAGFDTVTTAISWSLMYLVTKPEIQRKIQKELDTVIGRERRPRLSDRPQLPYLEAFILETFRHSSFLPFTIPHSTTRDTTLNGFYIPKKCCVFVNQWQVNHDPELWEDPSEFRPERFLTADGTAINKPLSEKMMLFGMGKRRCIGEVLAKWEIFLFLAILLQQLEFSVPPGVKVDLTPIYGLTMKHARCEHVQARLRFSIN
Chain of Ubiquitin carboxyl-terminal hydrolase 1 (Homo sapiens) (O94782 whole entry, looked up): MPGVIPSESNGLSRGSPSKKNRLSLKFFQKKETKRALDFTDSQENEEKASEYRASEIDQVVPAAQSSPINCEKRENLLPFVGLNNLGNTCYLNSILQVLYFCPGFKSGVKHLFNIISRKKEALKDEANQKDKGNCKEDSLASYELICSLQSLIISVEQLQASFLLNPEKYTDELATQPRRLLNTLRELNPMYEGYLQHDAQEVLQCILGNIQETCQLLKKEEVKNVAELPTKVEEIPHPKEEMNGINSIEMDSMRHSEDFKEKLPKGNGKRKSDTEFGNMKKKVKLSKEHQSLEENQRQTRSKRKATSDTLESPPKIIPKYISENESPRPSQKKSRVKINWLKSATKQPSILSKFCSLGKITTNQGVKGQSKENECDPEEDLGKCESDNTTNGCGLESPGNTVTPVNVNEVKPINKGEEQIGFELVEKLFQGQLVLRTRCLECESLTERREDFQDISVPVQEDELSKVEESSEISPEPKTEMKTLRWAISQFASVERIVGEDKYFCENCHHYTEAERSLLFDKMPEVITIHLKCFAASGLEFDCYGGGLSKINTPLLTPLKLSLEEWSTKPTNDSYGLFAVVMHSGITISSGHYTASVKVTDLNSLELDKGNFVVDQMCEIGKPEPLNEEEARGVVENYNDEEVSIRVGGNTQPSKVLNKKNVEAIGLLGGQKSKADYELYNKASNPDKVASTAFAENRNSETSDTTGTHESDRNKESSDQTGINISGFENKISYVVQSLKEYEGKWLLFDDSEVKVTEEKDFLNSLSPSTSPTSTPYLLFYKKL
Chain of Glucocorticoid receptor (Homo sapiens) (P04150 whole entry, looked up, the tested form may be a part): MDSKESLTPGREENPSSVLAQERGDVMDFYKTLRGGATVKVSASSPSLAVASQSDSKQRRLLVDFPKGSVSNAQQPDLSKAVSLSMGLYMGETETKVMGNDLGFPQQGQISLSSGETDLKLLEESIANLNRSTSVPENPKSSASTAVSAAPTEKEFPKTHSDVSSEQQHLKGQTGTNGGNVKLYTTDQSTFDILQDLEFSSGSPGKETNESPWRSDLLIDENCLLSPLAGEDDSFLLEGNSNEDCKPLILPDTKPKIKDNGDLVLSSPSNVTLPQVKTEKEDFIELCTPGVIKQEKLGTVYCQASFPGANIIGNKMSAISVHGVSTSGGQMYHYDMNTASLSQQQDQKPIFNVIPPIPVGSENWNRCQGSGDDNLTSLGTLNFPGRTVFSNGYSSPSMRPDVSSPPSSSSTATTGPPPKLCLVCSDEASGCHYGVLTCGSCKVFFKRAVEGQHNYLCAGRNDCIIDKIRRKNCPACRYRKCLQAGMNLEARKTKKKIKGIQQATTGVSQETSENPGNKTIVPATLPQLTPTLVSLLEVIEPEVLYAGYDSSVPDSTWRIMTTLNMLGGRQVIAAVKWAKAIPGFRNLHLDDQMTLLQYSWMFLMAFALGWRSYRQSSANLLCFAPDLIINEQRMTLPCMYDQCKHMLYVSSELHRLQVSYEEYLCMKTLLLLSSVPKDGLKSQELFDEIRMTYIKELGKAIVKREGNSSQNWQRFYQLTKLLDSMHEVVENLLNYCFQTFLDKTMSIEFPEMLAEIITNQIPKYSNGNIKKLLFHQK
Chain of Luciferin 4-monooxygenase (Photinus pyralis) (P08659 whole entry, looked up): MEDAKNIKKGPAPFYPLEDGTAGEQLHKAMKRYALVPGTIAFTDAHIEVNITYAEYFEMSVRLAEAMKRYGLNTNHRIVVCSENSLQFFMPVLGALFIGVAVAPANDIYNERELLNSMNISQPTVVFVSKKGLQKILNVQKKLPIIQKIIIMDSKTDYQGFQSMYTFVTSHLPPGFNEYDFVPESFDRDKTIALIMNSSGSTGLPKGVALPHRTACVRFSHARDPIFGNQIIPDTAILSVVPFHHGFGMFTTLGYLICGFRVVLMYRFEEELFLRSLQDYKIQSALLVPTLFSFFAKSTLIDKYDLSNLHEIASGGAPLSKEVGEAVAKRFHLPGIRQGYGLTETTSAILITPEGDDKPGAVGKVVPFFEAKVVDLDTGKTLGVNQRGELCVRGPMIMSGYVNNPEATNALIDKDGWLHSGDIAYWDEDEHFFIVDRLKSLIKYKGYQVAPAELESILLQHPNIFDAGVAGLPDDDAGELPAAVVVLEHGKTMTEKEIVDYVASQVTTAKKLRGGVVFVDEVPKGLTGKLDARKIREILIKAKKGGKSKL
Chain of ATP-dependent 6-phosphofructokinase (Trypanosoma brucei brucei) (O15648 whole entry, looked up): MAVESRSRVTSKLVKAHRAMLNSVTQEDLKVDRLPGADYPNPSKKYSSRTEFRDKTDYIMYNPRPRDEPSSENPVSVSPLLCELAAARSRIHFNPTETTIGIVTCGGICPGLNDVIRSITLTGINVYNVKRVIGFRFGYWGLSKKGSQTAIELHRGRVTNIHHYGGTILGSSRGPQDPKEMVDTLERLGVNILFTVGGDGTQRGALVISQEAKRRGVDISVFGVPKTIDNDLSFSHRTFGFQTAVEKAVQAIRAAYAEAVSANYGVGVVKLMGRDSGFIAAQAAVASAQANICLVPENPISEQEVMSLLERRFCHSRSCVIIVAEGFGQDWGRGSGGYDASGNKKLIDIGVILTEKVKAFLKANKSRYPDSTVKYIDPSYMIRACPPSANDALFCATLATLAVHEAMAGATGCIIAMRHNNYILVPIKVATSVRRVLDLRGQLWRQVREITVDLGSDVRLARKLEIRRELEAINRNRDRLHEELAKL

CN[C@]1(C)[C@H]2CC[C@@H](C2)C1(C)C
-14.5%: max response [9, 16]
inactive: outcome [1] | Potency [2] | activity change, negative = inhibition [3] -19.7% | outcome [4] | Potency [5] > 20.6 µM | Potency [6] > 20.6 µM | Potency [7] | outcome [8] | activity change, negative = inhibition ([9]; at 25.7 µM (top of the series)) -3.7%
-12.2%: max response [9, 15]

Cn1c(-c2ccc3c(c2)OCO3)cc(=O)c2ccccc21
-4.86%: max response [9, 15]
inactive: outcome [1] | activity change, negative = inhibition [3] -10.6% | outcome [4] | Potency [5] > 20.6 µM | Potency [6] > 20.6 µM | Potency [7] | activity change, negative = inhibition ([9]; at 25.7 µM (top of the series)) 2.22% | Potency [10]
active: Potency [2] 5.01 µM
-2.71%: max response [9, 16]

CC(=O)N[C@H](CS)C(=O)O
2.82%: max response [9, 15]
inactive: outcome [1] | Potency [2] | activity change, negative = inhibition [3] -2.14% [at 38 µM] | outcome [4] | Potency [5] > 46 µM | Potency [6] > 46 µM | Potency [7] | outcome [8] | activity change, negative = inhibition ([9]; at 57.5 µM (top of the series)) 4.08% | Potency [10]
18.6%: max response [9, 16]

CN(C)c1ccc(O)c2c1C[C@H]1C[C@H]3[C@@H](N(C)C)C(=O)C(C(N)=O)=C(O)[C@]3(O)C(=O)C1=C2O
2.32%: max response [9, 15]
0.719%: max response [9, 16]
inactive: outcome [1] | Potency [2] | activity change, negative = inhibition [3] 12.2% | outcome [4] | Potency [5] > 20.6 µM | Potency [6] > 20.6 µM | Potency [7] | outcome [8] | activity change, negative = inhibition ([9]; at 25.7 µM (top of the series)) -0.929%

NC(=O)N[C@H]1NC(=O)NC1=O
21.8%: max response [9, 15]
17.1%: max response [9, 16]
inactive: outcome [1] | Potency [2] | activity change, negative = inhibition [3] -6.77% | outcome [4] | Potency [6] > 20.6 µM | outcome [8] | activity change, negative = inhibition ([9]; at 25.7 µM (top of the series)) -0.627% | outcome [11] | Potency [12] | Potency [13] | activity, negative = inhibition ([14]; parasite line A) 2.27% | activity, negative = inhibition ([14]; parasite line B) 16.7% | Potency (CP191) | Potency (CP217) | Potency (CP250) | Potency (CP256) | Potency (FAB9) | Potency (JCK)

CC(=O)C[C@H](c1ccc([N+](=O)[O-])cc1)c1c(O)c2ccccc2oc1=O
inactive: outcome [1] | Potency [2] | activity change, negative = inhibition [3] -1.36% | outcome [4] | Potency [7] | outcome [8] | activity change, negative = inhibition ([9]; at 25.7 µM (top of the series)) 3.15% | outcome [11] | Potency [10] | Potency [12] | Potency [13] | activity, negative = inhibition ([14]; parasite line A) 7.55% | activity, negative = inhibition ([14]; parasite line B) 3.6% | Potency (CP191) | Potency (CP217) | Potency (CP250) | Potency (CP256) | Potency (FAB9) | Potency (JCK)
-11.4%: max response [9, 15]
-10.7%: max response [9, 16]

— PubChem BioAssay (NCATS)
